From the supplement of paper PMC10849652
Targets with a hit are over-represented here; the source holds about 7,900 in all. About 0.6% of all pairs of compound and target were hits.

Tests used:
Experiment in all cases: log2 fold change, soluble protein after heating vs DMSO (PISA); higher = thermal stabilisation; K562 cells, 10 uM, 30 min; active = over 0.2 and 3.5 SD of the protein, either way, in both replicates (recomputed)
erlotinib = compound: C#Cc1cccc(Nc2ncnc3cc(OCCOC)c(OCCOC)cc23)c1 [erlotinib]
Summary of the method: (§1)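 K562 cells at 2×10^6 cells/mL were treated with 10 μM compound for 30 min. Aliquots were heated for 3 min across 48°C-58°C, pooled, and extracted in PBS with 0.5% NP-40 at 4°C; soluble protein was the supernatant after 21,000xg for 90 min. Soluble protein was quantified by TMTpro 16plex LC-MS/MS with channel sums equalised, and reported as log2 fold change in thermal stability against DMSO controls, with values from duplicates.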

[1] = compound: C/C(=N\NC(=O)C1=CC(=CC=C1)S(=O)(=O)N2CCOCC2)/C3=C(C=CC(=C3)Cl)O
Summary of the method: as §1

[2] = compound: C1=CC(=C(C=C1Cl)C2=NC3=NC=CN=C3C(=N2)NC4=CC=NC=C4)F
Summary of the method: as §1

[3] = compound: C1=CC(=CC=C1C2=NC3=C(N2)C=C(C=C3)C(=O)N)OC4=CC=C(C=C4)Cl
Summary of the method: as §1

[4] = compound: C1=CC2=C(C=CC(=C2)/C=C\3/C(=O)NC(=NCC4=CC=CS4)S3)N=C1
Summary of the method: as §1

[5] = compound: C1=CC2=NC=CN=C2C=C1/C=C/3\C(=O)NC(=O)S3
Summary of the method: as §1

[6] = compound: C1=CC=C(C=C1)C2=NC(=C(N2)C3=CC=NC=C3)C4=CC(=C(C=C4)Cl)O
Summary of the method: as §1

[7] = compound: C1=CC=C2C(=C1)C3=NNC4=CC=CC(=C43)C2=O
Summary of the method: as §1

[8] = compound: C1CCN(C1)C(=O)NC2=CC=CC(=C2)NC3=NC=C(C(=N3)NCCC4=CN=CN4)Br
Summary of the method: as §1

[9] = compound: C1CN(CCC1(CC2=CC=C(C=C2)Cl)N)C3=NC=NC4=C3C=CN4
Summary of the method: as §1

IRAK-1-4 Inhibitor I = compound: C1COCCN1CCN2C3=CC=CC=C3N=C2NC(=O)C4=CC(=CC=C4)[N+](=O)[O-] [IRAK-1-4 Inhibitor I]
Summary of the method: as §1

ibrutinib = compound: C=CC(=O)N1CCC[C@@H](n2nc(-c3ccc(Oc4ccccc4)cc3)c3c(N)ncnc32)C1 [ibrutinib]
Summary of the method: as §1

[10] = compound: CC(=O)c1cnc2ccc(-c3cc(Cl)c(O)c(Cl)c3)nc2c1N[C@H]1CC[C@H](CN(C)C)CC1
Summary of the method: as §1

ralimetinib = compound: CC(C)(C)Cn1c(N)nc2ccc(-c3[nH]c(C(C)(C)C)nc3-c3ccc(F)cc3)nc21 [ralimetinib]
Summary of the method: as §1

[11] = compound: CC(C)(O)CC(=O)NCCn1ccc2ncnc(Nc3ccc(Oc4cccc(C(F)(F)F)c4)c(Cl)c3)c21
Summary of the method: as §1

[12] = compound: CC(C)C1=C2N=C(C=C(N2N=C1)NCC3=CC=CC=C3)NCCCCCCN
Summary of the method: as §1

[13] = compound: CC(C)C[C@@H](C=O)NC(=O)[C@H](CC(C)C)NC(=O)[C@H](CC(C)C)NC(=O)OCc1ccccc1
Summary of the method: as §1

pinometostat = compound: CC(C)N(C[C@H]1O[C@@H](n2cnc3c(N)ncnc32)[C@H](O)[C@@H]1O)[C@H]1C[C@@H](CCc2nc3cc(C(C)(C)C)ccc3[nH]2)C1 [pinometostat]
Summary of the method: as §1

[14] = compound: CC1=C(C(CC(=O)N1)C2=CC=C(C=C2)C(F)(F)F)C(=O)NC3=C(C=C4C(=C3)C=NN4)F
Summary of the method: as §1

[15] = compound: CC1=C(C2=C(C=C1)C(=O)C3=CC=CC=C3N2CCCN)C
Summary of the method: as §1

Measured: log2 fold change

MEPCE (UniProt Q7L2J0)
Sequence of UniProt Q7L2J0 (Q7L2J0 whole entry, looked up): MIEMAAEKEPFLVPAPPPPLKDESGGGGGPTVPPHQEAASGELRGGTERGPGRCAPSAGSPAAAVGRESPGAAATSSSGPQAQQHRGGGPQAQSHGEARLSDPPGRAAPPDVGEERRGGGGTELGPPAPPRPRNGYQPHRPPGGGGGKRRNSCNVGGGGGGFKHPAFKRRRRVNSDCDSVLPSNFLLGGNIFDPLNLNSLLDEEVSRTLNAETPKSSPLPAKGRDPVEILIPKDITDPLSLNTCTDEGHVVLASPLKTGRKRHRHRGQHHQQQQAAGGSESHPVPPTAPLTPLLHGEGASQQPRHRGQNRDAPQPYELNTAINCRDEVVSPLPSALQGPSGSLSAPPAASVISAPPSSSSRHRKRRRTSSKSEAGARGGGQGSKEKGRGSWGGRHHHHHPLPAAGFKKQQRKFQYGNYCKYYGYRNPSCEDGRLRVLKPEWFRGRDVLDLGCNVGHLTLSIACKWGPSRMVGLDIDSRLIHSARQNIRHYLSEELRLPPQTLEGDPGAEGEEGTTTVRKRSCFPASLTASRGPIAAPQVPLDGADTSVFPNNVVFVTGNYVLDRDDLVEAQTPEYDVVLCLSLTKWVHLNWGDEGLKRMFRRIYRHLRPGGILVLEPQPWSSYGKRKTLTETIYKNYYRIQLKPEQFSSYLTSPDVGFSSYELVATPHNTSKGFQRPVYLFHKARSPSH
inactive: erlotinib 0.063 | [1] 0.064 | [2] -0.022 | [3] -0.002 | [4] 0.039 | [5] -0.01 | [6] 0.103 | [7] 0.024 | [8] -0.049 | [9] -0.047 | IRAK-1-4 Inhibitor I 0.088 | ibrutinib 0.023 | [10] 0.166 | ralimetinib 0.108 | [11] 0.026 | [12] -0.16 | [13] 0 | pinometostat 0.098 | [14] -0.026
active: [15] -0.31

MAP4 (UniProt E7EVA0)
inactive: erlotinib 0 | [1] -0.093 | [2] -0.219 | [3] 0.063 | [4] -0.087 | [5] 0.058 | [6] -0.086 | [7] -0.003 | [8] 0.034 | [9] -0.053 | IRAK-1-4 Inhibitor I -0.058 | ibrutinib -0.036 | [10] -0.022 | ralimetinib 0.088 | [11] 0.013 | [12] -0.025 | [13] 0.049 | pinometostat 0.104 | [14] -0.046 | [15] 0.027

L2HGDH (UniProt Q9H9P8)
Sequence of UniProt Q9H9P8 (Q9H9P8 whole entry, looked up): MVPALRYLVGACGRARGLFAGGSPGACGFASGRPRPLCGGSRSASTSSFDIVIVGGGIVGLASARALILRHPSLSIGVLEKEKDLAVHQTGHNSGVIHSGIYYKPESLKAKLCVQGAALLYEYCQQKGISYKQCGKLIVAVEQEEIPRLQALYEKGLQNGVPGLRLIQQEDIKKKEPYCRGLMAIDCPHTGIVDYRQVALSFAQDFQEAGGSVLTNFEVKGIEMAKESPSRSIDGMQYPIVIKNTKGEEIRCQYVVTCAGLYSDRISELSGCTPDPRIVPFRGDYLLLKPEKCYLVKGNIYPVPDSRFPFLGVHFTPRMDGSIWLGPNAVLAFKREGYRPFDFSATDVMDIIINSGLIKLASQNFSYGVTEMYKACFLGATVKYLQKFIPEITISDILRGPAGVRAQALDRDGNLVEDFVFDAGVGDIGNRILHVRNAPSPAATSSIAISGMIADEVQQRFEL
inactive: erlotinib 0.027 | [1] 0.169 | [2] 0.009 | [3] 0.043 | [4] 0.07 | [5] 0.01 | [6] 0.05 | [7] 0.093 | [8] -0.005 | [9] -0.007 | IRAK-1-4 Inhibitor I 0.095 | ibrutinib 0.028 | [10] -0.065 | ralimetinib 0.003 | [11] -0.092 | [12] -0.069 | [13] -0.026 | pinometostat 0 | [14] -0.018 | [15] 0.029

LARP1 (UniProt Q6PKG0)
active: [15] -0.303
inactive: erlotinib -0.051 | [1] 0.002 | [2] -0.11 | [3] 0.085 | [4] -0.025 | [5] -0.001 | [6] -0.081 | [7] -0.067 | [8] 0.046 | [9] -0.172 | IRAK-1-4 Inhibitor I -0.131 | ibrutinib 0.009 | [10] -0.059 | ralimetinib 0.031 | [11] 0 | [12] -0.088 | [13] 0.036 | pinometostat 0.109 | [14] 0.021

KCT2 (UniProt Q8NC54)
Sequence of UniProt Q8NC54 (Q8NC54 whole entry, looked up): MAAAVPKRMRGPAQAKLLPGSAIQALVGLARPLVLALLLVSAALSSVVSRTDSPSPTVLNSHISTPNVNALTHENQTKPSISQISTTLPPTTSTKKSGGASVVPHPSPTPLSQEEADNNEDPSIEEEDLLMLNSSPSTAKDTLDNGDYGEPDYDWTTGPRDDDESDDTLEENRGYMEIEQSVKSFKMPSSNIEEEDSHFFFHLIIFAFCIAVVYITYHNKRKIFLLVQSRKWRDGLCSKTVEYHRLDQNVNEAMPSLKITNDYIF
inactive: erlotinib 0.069 | [1] 0.019 | [2] 0.064 | [3] 0.061 | [4] -0.005 | [5] 0.075 | [6] 0.096 | [7] -0.005 | [8] -0.028 | [9] 0.056 | IRAK-1-4 Inhibitor I 0.039 | ibrutinib 0.029 | [10] -0.04 | ralimetinib -0.014 | [11] 0.004 | [12] -0.118 | [13] -0.011 | pinometostat 0.009 | [14] 0.035 | [15] -0.035

IPO7 (UniProt O95373)
active: [12] -0.309 | [15] -0.221
inactive: erlotinib -0.015 | [1] 0.078 | [2] 0.034 | [3] -0.003 | [4] 0.01 | [5] 0.056 | [6] 0.026 | [7] -0.019 | [8] -0.004 | [9] -0.05 | IRAK-1-4 Inhibitor I 0 | ibrutinib -0.063 | [10] -0.021 | ralimetinib 0.032 | [11] -0.153 | [13] -0.069 | pinometostat 0.012 | [14] 0

MED22 (UniProt Q15528)
Sequence of UniProt Q15528 (Q15528 whole entry, looked up): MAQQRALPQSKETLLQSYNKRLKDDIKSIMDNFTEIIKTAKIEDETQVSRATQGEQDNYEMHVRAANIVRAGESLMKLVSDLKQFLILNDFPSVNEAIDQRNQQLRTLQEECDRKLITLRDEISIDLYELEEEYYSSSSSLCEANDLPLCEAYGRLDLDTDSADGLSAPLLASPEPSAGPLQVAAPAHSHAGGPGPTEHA
inactive: erlotinib -0.11 | [1] 0.035 | [2] -0.013 | [3] -0.036 | [4] 0.061 | [5] -0.002 | [6] 0.022 | [7] -0.071 | [8] -0.156 | [9] 0.259 | IRAK-1-4 Inhibitor I 0.013 | ibrutinib 0.076 | [10] -0.058 | ralimetinib 0.064 | [11] 0.039 | [12] -0.016 | [13] 0.076 | pinometostat 0.012 | [14] -0.007 | [15] 0.096

INTS5 (UniProt Q6P9B9)
inactive: erlotinib -0.027 | [1] 0.025 | [3] -0.086 | [4] -0.023 | [5] 0.097 | [6] -0.138 | [7] -0.18 | [8] -0.126 | [9] -0.033 | IRAK-1-4 Inhibitor I 0.076 | ibrutinib -0.039 | [10] 0.529 | ralimetinib 0.019 | [11] -0.232 | [12] 0.052 | [13] -0.064 | pinometostat 0.033 | [14] -0.102 | [15] 0.073
active: [2] -0.403

IPO9 (UniProt Q96P70)
Sequence of UniProt Q96P70 (Q96P70 whole entry, looked up): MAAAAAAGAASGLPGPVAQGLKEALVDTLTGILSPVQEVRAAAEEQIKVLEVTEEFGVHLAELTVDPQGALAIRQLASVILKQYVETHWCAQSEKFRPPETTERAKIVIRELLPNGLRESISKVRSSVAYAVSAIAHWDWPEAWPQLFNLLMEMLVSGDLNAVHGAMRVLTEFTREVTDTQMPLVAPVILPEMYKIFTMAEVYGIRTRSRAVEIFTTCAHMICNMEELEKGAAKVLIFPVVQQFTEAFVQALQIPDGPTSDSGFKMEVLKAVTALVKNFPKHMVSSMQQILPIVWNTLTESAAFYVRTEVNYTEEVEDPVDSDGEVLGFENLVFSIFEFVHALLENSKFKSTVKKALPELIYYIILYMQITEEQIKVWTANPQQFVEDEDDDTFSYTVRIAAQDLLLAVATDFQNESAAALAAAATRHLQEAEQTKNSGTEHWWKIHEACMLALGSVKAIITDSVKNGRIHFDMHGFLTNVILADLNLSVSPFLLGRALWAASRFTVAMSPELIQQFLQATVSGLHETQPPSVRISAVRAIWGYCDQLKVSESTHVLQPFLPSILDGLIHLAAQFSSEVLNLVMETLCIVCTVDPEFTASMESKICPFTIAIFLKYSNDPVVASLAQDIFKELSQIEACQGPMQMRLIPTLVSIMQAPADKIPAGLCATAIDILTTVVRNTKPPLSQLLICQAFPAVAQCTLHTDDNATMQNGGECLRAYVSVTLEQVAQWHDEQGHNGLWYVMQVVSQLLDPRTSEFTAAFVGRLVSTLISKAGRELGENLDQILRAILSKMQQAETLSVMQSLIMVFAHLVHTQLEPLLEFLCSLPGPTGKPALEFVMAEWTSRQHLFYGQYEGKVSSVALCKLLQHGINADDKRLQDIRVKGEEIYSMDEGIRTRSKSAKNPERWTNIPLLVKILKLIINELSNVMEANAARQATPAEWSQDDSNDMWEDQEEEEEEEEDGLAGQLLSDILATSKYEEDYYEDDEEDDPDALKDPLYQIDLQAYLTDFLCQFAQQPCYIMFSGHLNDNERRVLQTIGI
inactive: erlotinib -0.021 | [1] 0.073 | [2] 0.01 | [3] -0.061 | [4] 0.023 | [5] 0.096 | [6] -0.035 | [7] -0.024 | [8] -0.02 | [9] 0.052 | IRAK-1-4 Inhibitor I 0.024 | ibrutinib -0.082 | [10] 0.113 | ralimetinib 0.01 | [11] -0.079 | [12] -0.039 | [13] -0.068 | pinometostat 0.012 | [14] -0.025
active: [15] 0.447

MFN2 (UniProt O95140)
Sequence of UniProt O95140 (O95140 whole entry, looked up): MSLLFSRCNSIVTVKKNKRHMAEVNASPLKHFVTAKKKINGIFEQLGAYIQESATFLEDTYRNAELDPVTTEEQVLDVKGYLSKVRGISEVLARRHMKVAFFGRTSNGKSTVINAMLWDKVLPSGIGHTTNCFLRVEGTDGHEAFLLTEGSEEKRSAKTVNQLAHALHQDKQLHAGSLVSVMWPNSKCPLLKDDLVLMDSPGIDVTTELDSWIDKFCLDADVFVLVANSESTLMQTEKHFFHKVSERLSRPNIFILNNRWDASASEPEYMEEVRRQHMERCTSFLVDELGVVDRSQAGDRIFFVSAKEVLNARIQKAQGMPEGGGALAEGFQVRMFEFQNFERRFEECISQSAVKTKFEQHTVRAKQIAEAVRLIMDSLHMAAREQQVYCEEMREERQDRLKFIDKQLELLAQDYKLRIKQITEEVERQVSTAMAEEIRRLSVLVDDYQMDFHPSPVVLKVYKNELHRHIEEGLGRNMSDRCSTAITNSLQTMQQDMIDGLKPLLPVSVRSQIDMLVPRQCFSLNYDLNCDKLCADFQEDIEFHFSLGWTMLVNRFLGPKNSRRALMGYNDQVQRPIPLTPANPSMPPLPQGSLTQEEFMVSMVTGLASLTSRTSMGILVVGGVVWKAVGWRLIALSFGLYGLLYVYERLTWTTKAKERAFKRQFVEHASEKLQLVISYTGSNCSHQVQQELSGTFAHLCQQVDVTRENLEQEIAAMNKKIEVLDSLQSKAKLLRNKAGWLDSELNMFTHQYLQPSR
inactive: erlotinib 0.027 | [1] 0.049 | [2] 0.007 | [3] -0.001 | [4] 0.026 | [5] 0.008 | [6] 0.041 | [7] -0.003 | [8] -0.016 | [9] -0.019 | IRAK-1-4 Inhibitor I -0.033 | ibrutinib 0.03 | [10] -0.055 | ralimetinib -0.014 | [11] 0.009 | [13] 0.032 | pinometostat -0.017 | [14] -0.022 | [15] 0.049
active: [12] -0.479

MAP3K4 isoform 2 (UniProt Q9Y6R4)
inactive: erlotinib -0.027 | [1] 0.019 | [2] 0.036 | [3] -0.023 | [4] 0.039 | [5] -0.017 | [6] -0.023 | [7] -0.031 | [8] 0.034 | [9] 0.07 | IRAK-1-4 Inhibitor I 0.049 | ibrutinib 0 | [10] 0.198 | ralimetinib 0.007 | [11] -0.014 | [12] -0.027 | [13] -0.023 | pinometostat 0.014 | [14] -0.033 | [15] 0.002

MAGI1 (UniProt Q96QZ7)
Sequence of UniProt Q96QZ7 (Q96QZ7 whole entry, looked up): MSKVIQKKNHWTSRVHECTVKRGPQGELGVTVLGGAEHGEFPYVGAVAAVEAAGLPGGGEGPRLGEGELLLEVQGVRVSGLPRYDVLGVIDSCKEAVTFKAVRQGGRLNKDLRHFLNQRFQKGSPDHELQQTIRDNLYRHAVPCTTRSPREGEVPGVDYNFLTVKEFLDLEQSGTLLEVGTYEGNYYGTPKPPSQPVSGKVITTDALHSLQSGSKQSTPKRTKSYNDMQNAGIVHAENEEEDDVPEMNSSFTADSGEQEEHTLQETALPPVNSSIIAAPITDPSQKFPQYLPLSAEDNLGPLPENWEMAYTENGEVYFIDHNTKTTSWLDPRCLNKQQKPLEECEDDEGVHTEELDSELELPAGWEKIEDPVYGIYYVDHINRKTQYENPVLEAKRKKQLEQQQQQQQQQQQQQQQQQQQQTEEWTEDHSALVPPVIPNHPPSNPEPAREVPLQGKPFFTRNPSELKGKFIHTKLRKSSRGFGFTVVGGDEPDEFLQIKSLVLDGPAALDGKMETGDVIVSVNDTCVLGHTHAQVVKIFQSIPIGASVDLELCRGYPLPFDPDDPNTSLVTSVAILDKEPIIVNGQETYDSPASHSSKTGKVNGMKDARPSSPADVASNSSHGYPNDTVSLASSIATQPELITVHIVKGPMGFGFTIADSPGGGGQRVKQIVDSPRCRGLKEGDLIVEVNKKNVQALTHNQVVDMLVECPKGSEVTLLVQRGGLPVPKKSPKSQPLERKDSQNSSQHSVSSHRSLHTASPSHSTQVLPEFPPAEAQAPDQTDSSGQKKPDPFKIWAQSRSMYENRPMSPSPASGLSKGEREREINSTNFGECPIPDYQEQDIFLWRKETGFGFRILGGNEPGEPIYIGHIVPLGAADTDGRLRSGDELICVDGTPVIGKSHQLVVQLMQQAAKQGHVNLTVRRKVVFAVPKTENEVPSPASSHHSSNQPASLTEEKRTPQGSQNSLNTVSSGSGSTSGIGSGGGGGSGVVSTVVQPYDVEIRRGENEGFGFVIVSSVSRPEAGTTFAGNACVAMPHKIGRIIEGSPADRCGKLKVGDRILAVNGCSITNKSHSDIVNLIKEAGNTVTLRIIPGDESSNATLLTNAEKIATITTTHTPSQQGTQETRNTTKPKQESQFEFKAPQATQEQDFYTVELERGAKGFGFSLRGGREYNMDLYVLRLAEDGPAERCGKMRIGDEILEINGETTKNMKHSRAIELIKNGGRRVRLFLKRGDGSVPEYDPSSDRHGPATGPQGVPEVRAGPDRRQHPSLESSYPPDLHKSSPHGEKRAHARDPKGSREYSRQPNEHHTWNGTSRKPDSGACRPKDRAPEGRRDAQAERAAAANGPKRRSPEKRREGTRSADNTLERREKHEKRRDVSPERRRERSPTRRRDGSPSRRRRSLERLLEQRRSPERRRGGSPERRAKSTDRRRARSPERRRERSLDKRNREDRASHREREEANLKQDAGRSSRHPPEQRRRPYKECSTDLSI
inactive: erlotinib -0.022 | [1] 0 | [2] -0.083 | [3] 0.049 | [4] -0.008 | [5] 0.018 | [6] -0.015 | [7] -0.016 | [8] 0.012 | [9] -0.047 | IRAK-1-4 Inhibitor I 0 | ibrutinib 0.057 | [10] -0.071 | ralimetinib 0.014 | [11] 0.032 | [12] -0.009 | [13] 0.01 | pinometostat 0.025 | [14] -0.016 | [15] 0.07

LMF2 (UniProt Q9BU23)
active: [3] 0.434
inactive: erlotinib -0.017 | [1] 0.002 | [2] -0.005 | [4] 0.055 | [5] -0.012 | [6] 0.006 | [7] 0.052 | [8] -0.021 | [9] 0.021 | IRAK-1-4 Inhibitor I 0.006 | ibrutinib -0.035 | [10] 0.001 | ralimetinib -0.008 | [11] -0.029 | [12] -0.152 | [13] 0.08 | pinometostat 0.008 | [14] -0.018 | [15] 0.001

JMJD6 isoform 3 (UniProt Q6NYC1)
inactive: erlotinib -0.009 | [1] 0.011 | [2] 0.039 | [3] 0.044 | [4] 0.051 | [5] 0.03 | [6] 0.107 | [7] -0.037 | [8] -0.007 | [9] 0.181 | IRAK-1-4 Inhibitor I -0.02 | ibrutinib -0.011 | [10] -0.049 | ralimetinib -0.065 | [11] 0.019 | [12] -0.041 | [13] 0.004 | pinometostat -0.016 | [14] 0.013 | [15] 0.102

KPNA1 (UniProt P52294)
inactive: erlotinib -0.042 | [1] 0.09 | [2] -0.053 | [3] -0.037 | [4] -0.011 | [5] 0.009 | [6] 0.035 | [7] -0.061 | [8] -0.032 | [9] -0.07 | IRAK-1-4 Inhibitor I -0.046 | ibrutinib -0.073 | [10] 0.062 | ralimetinib 0.089 | [11] -0.022 | [12] 0.084 | [13] 0.123 | pinometostat 0.071 | [14] -0.05
active: [15] -0.26

MAP2K7 isoform 4 (UniProt O14733)
inactive: erlotinib 0.021 | [1] -0.005 | [2] 0.061 | [3] 0.017 | [4] 0.01 | [5] 0.017 | [6] -0.009 | [7] -0.032 | [8] -0.012 | [9] 0.023 | IRAK-1-4 Inhibitor I 0.013 | [10] 0.175 | ralimetinib -0.043 | [11] -0.013 | [12] -0.025 | [13] 0.051 | pinometostat 0.022 | [14] 0.033 | [15] 0.032
active: ibrutinib -0.301
